Laboratory results published in the supplement of paper PMC6555819.

System: VDR:RXRa (NR concentration 270 nM, RXRa partner concentration 90 nM)
Assay: PBM binding z-score (relative to random genomic background probes); higher = stronger binding; sequences stand for … in GC…GCGATTGACAGCGTAGAATGAAGG
Method: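 Protein-binding microarray (Agilent 4x180K custom design, double-stranded 60-nt probes: 5' GC cap, 34-nt variable region, 24-nt constant primer region; full probe sequence given). Purified or IVT nuclear receptor:RXRα heterodimers (3:1 NR:RXRα, mostly 270:90 nM) or homodimers were incubated for 1 h in PBS with 2% milk and no ligand, then detected with Alexa488 antibodies. Fluorescence from o1-orientation probes (~5 replicates averaged) was converted to z-scores against 500 random hg19 background probes. Variable regions are seed direct-repeat (DR0–DR5) sites, all their single-nucleotide variants and half-site ablations.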

Sequence	PBM binding z-score
AATACAGGTTCACTAGGCCAGAGTAGGTACGAAT	3.2
CGTCCAAGGTCAAAGGAGGTCAGTGAAGACAGAT	6.53
ATCTCTAGGTAAAAGTTCAGTAAATCCCGAGGAT	1.19
TGAATGAGATTAAAGATCAGGGAACGTGGCGTCG	-0.176
CCTATCAGGCCAGGGTCACTCAAGCATTTCGCTT	2.73
ACAGACAGGTGAGTGAAGGTAACACAGCTGGACG	-0.0356
GCGACTGGGGCAAAGCAGGTTCCCATAAGGTTGG	-0.543
CAAACTAGGTCACGAAAGGTCCAAGTCGAATGAC	3.82
TCTATTAGTTGATTAGGGCAACAGAAACAGCGGA	0.574
CGTCCGAGGTCAGAGAGGTCAGTGAATGCCGAGT	7.89
CCTACTGGGCCATTCAGAGGTCATTCATCATATG	4.26
TCATATAGTTAAACAGGTGAAAGTCCGTAAGTTA	1.21
TCATATAGGTAAGACAGGTGAAAGTCGGCATCTA	0.987
CCTTACGGGTCACTTCAGGTTATAGCATCGGAGT	4.22
CGTCCAAGGTCAAGGTTAGTGAAAGAGACTCGAA	3.93
ATCTCTAGATAAAGATAGTTCAGTGAATGCAAAT	0.517
TCGAGTAGGTTAGTCGGAGCATTCAGCCAACATA	-0.307
CATACATGGTCAGCTAGGCCAGAGTAGGGACGGC	-0.459
CTACCAAGGTGAACAAGGTCGTGGATTACTATTC	5.77
CATCCAAGGTCAATGCTAGGTCAGTGAAAGCATT	4.82

Sequence	PBM binding z-score
TGAATGAGGTTATACGATCAGGGAACGTTGCAAA	0.918
TCGAGTAGGTTAGGGGCATTAAGAATGGCGTCGA	0.706
CCAGACAGGAGAAAGGTAACTCAGTCTGGTACGC	0.0971
CCAACTAGGTCAAGAGGTCAAAGTCCGCTTCCCG	6.1
CAAACTAGGTCACCGGAAGGTCAAAGTGCGCATG	6.18
AGAACAAGGGCAATGAGTTGATAGCACGGGTGGC	4.7
TAGCCTAGGTCAGATCGGGCCACTATACGCTATA	1.39
GGAAAGAGGGCAAAGTTGATAGCATCTGTCGACG	1.53
AGTCAAAGCTCACTAGGTAACGTAAGATTCAGCT	-0.551
CGTCCAAGGTCATAGGAGGTCCGTGAAGACAGAT	4.88
GCTTGTAGATCAAGATTAAGAAAGACTAAGCTAA	-0.528
CCATACGGGTCACTCCAGGTTATAGCATCGGAGT	4.11
CGATCTAGGTCAAGGACAGTGAATCTCCGCACGC	0.643
AGTCAAAGTTCAATAGGTAACGTAAGATTCAGCT	3.71
TCGAGTCGGTTACCAATGGGGCATTCAGCTTTCT	-0.384
GGAACGAGGGCAAAGTTGATAGGATCTGTCGACG	1.37
ACTAGCAGGCCAAGTTTAGGTCACTCAAACAAAG	0.781
CAAACTAAGTCAAAGGTCAAAGTCGAGCCAACCA	5.35
ATCGAAAGGTCGACGGGGTGAGTATACACCGTTT	5.62
ATCGAAAGGTCGAGGTTAGTATAGAGAAAGGGAA	2.75
